# Results published in PubChem BioAssay (NCI).
# Compounds without any hit were thinned out: in the full panel of roughly 79,000, 15% have a hit. A number with no mark means an inactive call. Activity calls are given as the source filed them. No stated cut-off is given here; in the data, active means growth inhibition above about 70%; inactive means the rest.
# Experiments:
# [1] = NCI Yeast Anticancer Drug Screen. Data for the rad52 strain (AID 147);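 further: 0% = growth of vehicle-treated control cultures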; conditions: S. cerevisiae rad52 mutant growth inhibition, hits give high values
# Summary of the method: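 Genetically altered yeast (DNA damage repair defect) treated with compound; inhibition calculated relative to vehicle.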
# [2] = NCI Yeast Anticancer Drug Screen. Data for the wt1 strain (AID 149);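 further: 0% = growth of vehicle-treated wt1 cultures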; conditions: S. cerevisiae wt1 strain (SPY 50644) growth inhibition, hits give high values
# Summary of the method: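 wt1 yeast, compound-treated; % growth inhibition vs vehicle control.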
# [3] = NCI Yeast Anticancer Drug Screen. Data for the rad50EPP+ strain (AID 151);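 further: 0% = growth of vehicle-treated control cultures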; conditions: S. cerevisiae rad50 mutant strain, hits give high values
# Summary of the method: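 Strain rad50EPP+; compound exposure; % growth inhibition vs vehicle.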
# [4] = NCI Yeast Anticancer Drug Screen. Data for the mgt1 strain (AID 153); conditions: S. cerevisiae mgt1 mutant growth inhibition, hits give high values
# Summary of the method: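 Read-out: yeast growth inhibition vs vehicle control. Strain mgt1, drawn from a panel altered in DNA damage repair or cell cycle control.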
# [5] = NCI Yeast Anticancer Drug Screen. Data for the rad50 strain (AID 155);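 further: 0% = growth of vehicle-only cultures of the same strain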; conditions: S. cerevisiae rad50 strain growth inhibition, hits give high values
# Summary of the method: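 Genetically altered yeast (DNA repair pathway); compound treatment; growth inhibition vs vehicle ctrl.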
# [6] = NCI Yeast Anticancer Drug Screen. Data for the mec2-1 strain (AID 157); conditions: S. cerevisiae mec2-1 strain, hits give high values
# Summary of the method: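 Cells of the genetically defined mec2-1 yeast strain are incubated with test compound. Inhibition of growth is calculated against vehicle-treated controls.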
# [7] = NCI Yeast Anticancer Drug Screen. Data for the rad14 strain (AID 159);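 further: 0% = growth of vehicle-treated control cultures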; conditions: S. cerevisiae rad14 strain growth inhibition, hits give high values
# Summary of the method: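 Test compounds were applied to a repair-deficient yeast strain. Its growth was then compared with that of cultures given vehicle alone, and inhibition was expressed relative to those controls.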
# [8] = NCI Yeast Anticancer Drug Screen. Data for the sgs1 mgt1 strain (AID 161);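 further: 0% = growth of cultures given vehicle only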; conditions: S. cerevisiae sgs1 mgt1 strain, hits give high values
# Summary of the method: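 Read-out: growth inhibition vs vehicle controls. Cells: mutant yeast strain deficient in DNA damage repair.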
# [9] = NCI Yeast Anticancer Drug Screen. Data for the CLN2oe strain (AID 163);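 further: 0% = growth of vehicle-only control cultures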; conditions: S. cerevisiae CLN2oe strain, hits give high values
# Summary of the method: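 Strain altered in cell-cycle control, incubated with compound; growth compared to solvent-treated controls.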
# [10] = NCI Yeast Anticancer Drug Screen. Data for the cln2 rad14 strain (AID 165);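 further: 0% = growth equal to vehicle treated cultures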; conditions: S. cerevisiae cln2 rad14 strain, hits give high values
# Summary of the method: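 The screen exposed genetically defined yeast (cln2 rad14) to test compounds and scored growth inhibition relative to vehicle-treated controls.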
# [11] = NCI Yeast Anticancer Drug Screen. Data for the bub3 strain (AID 167); conditions: S. cerevisiae bub3 mutant strain, hits give high values
# Summary of the method: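 Yeast carrying a defined mutation is treated with each compound, and growth is compared with that of vehicle-exposed cells to give inhibition.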
# [12] = NCI Yeast Anticancer Drug Screen. Data for the wt2 strain (AID 169);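 further: 0% = growth of vehicle-treated yeast cultures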; conditions: S. cerevisiae wt2 strain growth inhibition, hits give high values
# Summary of the method: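 Steps: yeast strain treated with compound; growth recorded; inhibition calculated relative to cultures given vehicle alone.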
# [13] = NCI Yeast Anticancer Drug Screen. Data for the mlh1 strain (AID 171);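 further: 0% = growth of vehicle-treated control cultures of the same strain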; conditions: S. cerevisiae mlh1 strain growth inhibition, hits give high values
# Summary of the method: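 Yeast screen: mutant strain plus compound, growth scored against vehicle control wells.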
# [14] = NCI Yeast Anticancer Drug Screen. Data for the sgs1 strain (AID 173);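 further: 0% = growth of vehicle-only control cultures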; conditions: S. cerevisiae sgs1 mutant, hits give high values
# Summary of the method: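 Inhibition of yeast growth served as the measure. The mutant strain was treated with each compound, and growth was normalised to cultures receiving vehicle alone.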
# [15] = NCI Yeast Anticancer Drug Screen. Data for the mlh1 rad18 strain (AID 175); conditions: S. cerevisiae mlh1 rad18 strain growth inhibition, hits give high values
# Summary of the method: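 Compound-treated yeast growth, normalised to vehicle controls. Strain bears defined DNA repair mutations.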
# [16] = NCI Yeast Anticancer Drug Screen. Data for the rad18 strain (AID 177); conditions: S. cerevisiae rad18 mutant growth inhibition, hits give high values
# Summary of the method: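 Inhibition values reflect reduced yeast growth compared with vehicle-treated controls, using a strain engineered with a DNA damage repair defect.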
# [17] = at 5.0 µM (retest, dose inferred, filed as 0.5)
# [18] = at 50.0 µM (retest, dose inferred, filed as 5.0)
smiles,measurement,setting,value
C/C(=N/NC(=S)Nc1ccccc1C)c1ccccn1,growth inhibition,[1]; at 1.2 µM,2%
same,growth inhibition,[1]; at 3.7 µM,9%
same,growth inhibition,[1]; at 11.0 µM,15%
same,growth inhibition,[1]; at 33.0 µM,17%
same,growth inhibition,[1]; at 100.0 µM,7%
same,growth inhibition,[2]; at 1.2 µM,-11%
same,growth inhibition,[2]; at 3.7 µM,-10%
same,growth inhibition,[2]; at 11.0 µM,-9%
same,growth inhibition,[2]; at 33.0 µM,-10%
same,growth inhibition,[2]; at 100.0 µM,-8%
same,growth inhibition,[3]; at 1.2 µM,3%
same,growth inhibition,[3]; at 3.7 µM,6%
same,growth inhibition,[3]; at 11.0 µM,13%
same,growth inhibition,[3]; at 33.0 µM,14%
same,growth inhibition,[3]; at 100.0 µM,4%
same,growth inhibition,[4]; at 1.2 µM,-6%
same,growth inhibition,[4]; at 3.7 µM,-10%
same,growth inhibition,[4]; at 11.0 µM,4%
same,growth inhibition,[4]; at 33.0 µM,-22%
same,growth inhibition,[4]; at 100.0 µM,-5%
same,growth inhibition,[5]; at 1.2 µM,1%
same,growth inhibition,[5]; at 3.7 µM,5%
same,growth inhibition,[5]; [17],9%
same,growth inhibition,[5]; at 11.0 µM,-9%
same,growth inhibition,[5]; at 33.0 µM,7%
same,growth inhibition,[5]; [18],12%
same,growth inhibition,[5]; at 50.0 µM,78% (active)
same,growth inhibition,[5]; at 100.0 µM,5%
same,growth inhibition,[6]; at 1.2 µM,-3%
same,growth inhibition,[6]; at 3.7 µM,-10%
same,growth inhibition,[6]; [17],-40%
same,growth inhibition,[6]; at 11.0 µM,-9%
same,growth inhibition,[6]; at 33.0 µM,-9%
same,growth inhibition,[6]; [18],1%
same,growth inhibition,[6]; at 50.0 µM,47%
same,growth inhibition,[6]; at 100.0 µM,-6%
same,growth inhibition,[7]; at 1.2 µM,-11%
same,growth inhibition,[7]; at 3.7 µM,-11%
same,growth inhibition,[7]; at 11.0 µM,-11%
same,growth inhibition,[7]; at 33.0 µM,-14%
same,growth inhibition,[7]; at 100.0 µM,-6%
same,growth inhibition,[8]; [17],-35%
same,growth inhibition,[8]; [18],15%
same,growth inhibition,[8]; at 50.0 µM,79.8% (active)
same,growth inhibition,[9]; at 1.2 µM,-8%
same,growth inhibition,[9]; at 3.7 µM,-6%
same,growth inhibition,[9]; at 11.0 µM,-9%
same,growth inhibition,[9]; at 33.0 µM,-11%
same,growth inhibition,[9]; at 100.0 µM,-11%
same,growth inhibition,[10]; [17],12%
same,growth inhibition,[10]; [18],14%
same,growth inhibition,[10]; at 50.0 µM,87.5% (active)
same,growth inhibition,[11]; at 1.2 µM,-7%
same,growth inhibition,[11]; at 3.7 µM,1%
same,growth inhibition,[11]; [17],-32%
same,growth inhibition,[11]; at 11.0 µM,4%
same,growth inhibition,[11]; at 33.0 µM,-2%
same,growth inhibition,[11]; [18],57%
same,growth inhibition,[11]; at 50.0 µM,65%
same,growth inhibition,[11]; at 100.0 µM,-9%
same,growth inhibition,[12]; at 1.2 µM,-6%
same,growth inhibition,[12]; at 3.7 µM,-6%
same,growth inhibition,[12]; at 11.0 µM,-5%
same,growth inhibition,[12]; at 33.0 µM,-5%
same,growth inhibition,[12]; at 100.0 µM,-5%
same,growth inhibition,[13]; at 1.2 µM,-6%
same,growth inhibition,[13]; at 3.7 µM,-7%
same,growth inhibition,[13]; at 11.0 µM,-5%
same,growth inhibition,[13]; at 33.0 µM,-9%
same,growth inhibition,[13]; at 100.0 µM,-6%
same,growth inhibition,[14]; at 1.2 µM,-6%
same,growth inhibition,[14]; at 3.7 µM,-5%
same,growth inhibition,[14]; at 11.0 µM,-5%
same,growth inhibition,[14]; at 33.0 µM,-7%
same,growth inhibition,[14]; at 100.0 µM,-6%
same,growth inhibition,[15]; [17],-15%
same,growth inhibition,[15]; [18],-1%
same,growth inhibition,[15]; at 50.0 µM,86.5% (active)
same,growth inhibition,[16]; at 1.2 µM,0%
same,growth inhibition,[16]; at 3.7 µM,3%
same,growth inhibition,[16]; at 11.0 µM,3%
same,growth inhibition,[16]; at 33.0 µM,-17%
same,growth inhibition,[16]; at 100.0 µM,-4%
O=C1CSC(c2ccccc2)N1c1ccc(-c2ccc(-n3c(-c4ccccc4)nc4ccccc4c3=O)cc2)cc1 (stereo unspecified),growth inhibition,[1]; at 1.2 µM,0%
same,growth inhibition,[1]; at 3.7 µM,1%
same,growth inhibition,[1]; at 11.0 µM,3%
same,growth inhibition,[1]; at 33.0 µM,6%
same,growth inhibition,[1]; at 100.0 µM,38%
same,growth inhibition,[2]; at 1.2 µM,-2%
same,growth inhibition,[2]; at 3.7 µM,0%
same,growth inhibition,[2]; at 11.0 µM,-2%
same,growth inhibition,[2]; at 33.0 µM,-19%
same,growth inhibition,[2]; at 100.0 µM,-7%
same,growth inhibition,[3]; at 1.2 µM,3%
same,growth inhibition,[3]; at 3.7 µM,9%
same,growth inhibition,[3]; at 11.0 µM,15%
same,growth inhibition,[3]; at 33.0 µM,20%
same,growth inhibition,[3]; at 100.0 µM,24%
same,growth inhibition,[4]; at 1.2 µM,0%
same,growth inhibition,[4]; at 3.7 µM,1%
same,growth inhibition,[4]; at 11.0 µM,0%
same,growth inhibition,[4]; at 33.0 µM,22%
same,growth inhibition,[4]; at 100.0 µM,64%
same,growth inhibition,[5]; at 1.2 µM,0%
same,growth inhibition,[5]; at 3.7 µM,1%
same,growth inhibition,[5]; [17],-2%
same,growth inhibition,[5]; at 11.0 µM,2%
same,growth inhibition,[5]; at 33.0 µM,13%
same,growth inhibition,[5]; [18],44%
same,growth inhibition,[5]; at 50.0 µM,57.1%
same,growth inhibition,[5]; at 100.0 µM,43%
same,growth inhibition,[6]; at 1.2 µM,0%
same,growth inhibition,[6]; at 3.7 µM,-1%
same,growth inhibition,[6]; [17],-1%
same,growth inhibition,[6]; at 11.0 µM,2%
same,growth inhibition,[6]; at 33.0 µM,4%
same,growth inhibition,[6]; [18],27%
same,growth inhibition,[6]; at 50.0 µM,30.7%
same,growth inhibition,[6]; at 100.0 µM,40%
same,growth inhibition,[7]; at 1.2 µM,1%
same,growth inhibition,[7]; at 3.7 µM,7%
same,growth inhibition,[7]; at 11.0 µM,14%
same,growth inhibition,[7]; at 33.0 µM,36%
same,growth inhibition,[7]; at 100.0 µM,44%
same,growth inhibition,[8]; [17],6%
same,growth inhibition,[8]; [18],45%
same,growth inhibition,[8]; at 50.0 µM,91.1% (active)
same,growth inhibition,[9]; at 1.2 µM,5%
same,growth inhibition,[9]; at 3.7 µM,3%
same,growth inhibition,[9]; at 11.0 µM,6%
same,growth inhibition,[9]; at 33.0 µM,6%
same,growth inhibition,[9]; at 100.0 µM,10%
same,growth inhibition,[10]; [17],40%
same,growth inhibition,[10]; [18],-1%
same,growth inhibition,[10]; at 50.0 µM,36%
same,growth inhibition,[11]; at 1.2 µM,2%
same,growth inhibition,[11]; at 3.7 µM,5%
same,growth inhibition,[11]; [17],3%
same,growth inhibition,[11]; at 11.0 µM,12%
same,growth inhibition,[11]; at 33.0 µM,23%
same,growth inhibition,[11]; [18],77% (active)
same,growth inhibition,[11]; at 50.0 µM,82.3% (active)
same,growth inhibition,[11]; at 100.0 µM,59%
same,growth inhibition,[12]; at 1.2 µM,0%
same,growth inhibition,[12]; at 3.7 µM,-3%
same,growth inhibition,[12]; at 11.0 µM,-2%
same,growth inhibition,[12]; at 33.0 µM,7%
same,growth inhibition,[12]; at 100.0 µM,28%
same,growth inhibition,[13]; at 1.2 µM,-1%
same,growth inhibition,[13]; at 3.7 µM,-2%
same,growth inhibition,[13]; at 11.0 µM,-1%
same,growth inhibition,[13]; at 33.0 µM,14%
same,growth inhibition,[13]; at 100.0 µM,54%
same,growth inhibition,[14]; at 1.2 µM,1%
same,growth inhibition,[14]; at 3.7 µM,1%
same,growth inhibition,[14]; at 11.0 µM,6%
same,growth inhibition,[14]; at 33.0 µM,23%
same,growth inhibition,[14]; at 100.0 µM,46%
same,growth inhibition,[15]; [17],-20%
same,growth inhibition,[15]; [18],83% (active)
same,growth inhibition,[15]; at 50.0 µM,82.7% (active)
same,growth inhibition,[16]; at 1.2 µM,-1%
same,growth inhibition,[16]; at 3.7 µM,2%
same,growth inhibition,[16]; at 11.0 µM,8%
same,growth inhibition,[16]; at 33.0 µM,15%
same,growth inhibition,[16]; at 100.0 µM,20%
